For assay [1], the target named is Cellular tumor antigen p53 (Homo sapiens) (UniProt P04637). The assay can be described thus: Primary qHTS for small molecule compounds that upregulate eGFP-tagged delta133p53alpha (in N-terminal) cells. (AID 2060322). Further: nearly all actives have a fitted effect of over 75% in size. Further: potency means the concentration at half of the fitted maximal effect.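 On activation: cells pre-induced with doxycycline then dosed without doxycycline; 0% = DMSO vehicle and 100% = reference activator.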 The conditions noted are these: NCI-H358 eGFP-delta133p53alpha fluorescence, 24 h; activation: stronger effect = higher value. The essentials:
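NCI-H358 cells pre-induced 24 h with 10 ng/ml doxycycline for eGFP-delta133p53alpha, plated dox-free and exposed 24 h at 37C to titrated compounds. Fixed, Hoechst-stained; gated GFP peak intensity by laser scanning cytometry, normalized to DMSO (0%) and 57.5 uM 5-azacytidine (100%).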
On the technique in general: Quantitative high-throughput screening tests each substance at several concentrations.

Assay [2] has as its target Aldehyde dehydrogenase, mitochondrial (Homo sapiens) (UniProt P05091). Description: qHTS for Inhibitors of the Aldehyde Dehydrogenase Family (ALDH2) Primary screen (AID 2061308).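 Further: plate controls were vehicle for no effect and reference inhibitor for full effect; nearly all actives have a fitted effect of over 55% in size.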 The conditions noted are these: ALDH2 enzyme inhibition qHTS, 1536-well; series mostly up to 56 µM.
The target of assay [3] is Retinaldehyde dehydrogenase 3 (Homo sapiens) (UniProt P47895). The assay can be described thus: qHTS for Inhibitors of the Aldehyde Dehydrogenase Family (ALDH1A3) Primary screen (AID 2061315).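 Further: plate controls were DMSO vehicle for no effect and reference inhibitor for full effect.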 The following applies: ALDH inhibition qHTS; series mostly up to 56 µM.

In PubChem BioAssay (NCATS) one finds Potency, activation and activity change, negative = inhibition data, which are given here for 21 compounds.

Results filed as inconclusive are left out. A number with no mark means an inactive call. Calls of active or inactive are those of the source. The call rests on the fitted dose curve; in most records, active means well fitted curve in the direction sought with a large enough effect; inconclusive means small, poorly fitted or top-dose-only effect, or another doubt; inactive means no such curve, though single readings can be large; an effect the other way counts as inactive or inconclusive.

Cellular tumor antigen p53 (Homo sapiens), sequence (P04637 whole entry, looked up): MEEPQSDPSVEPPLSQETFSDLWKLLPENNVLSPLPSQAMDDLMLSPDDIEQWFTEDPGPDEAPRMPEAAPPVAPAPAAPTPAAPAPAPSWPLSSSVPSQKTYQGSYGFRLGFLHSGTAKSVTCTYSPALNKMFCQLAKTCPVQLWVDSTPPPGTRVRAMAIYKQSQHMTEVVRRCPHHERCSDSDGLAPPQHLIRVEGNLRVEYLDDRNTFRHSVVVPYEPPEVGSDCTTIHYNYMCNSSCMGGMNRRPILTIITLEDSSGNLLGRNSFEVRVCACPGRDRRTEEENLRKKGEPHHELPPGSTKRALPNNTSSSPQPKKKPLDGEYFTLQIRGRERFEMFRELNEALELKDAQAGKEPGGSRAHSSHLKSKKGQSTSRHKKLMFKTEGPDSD

Consider `C=C1C(=O)O[C@@H]2C[C@@]3(C)C[C@@H](O)C[C@H](C)C3=C[C@H]12`, for which the Potency in assay [1] was 23.9 µM (active). For the same compound, the Potency result in assay [2] and in assay [3] was “inactive” throughout.

In the case of `OC1COC(OCC2OC(OCCc3ccccc3)C(O)C(O)C2O)C(O)C1O` (stereo not drawn), the activation in assay [1] was -11.5%. Further, the Potency result in assay [2] and in assay [3] was “inactive” each time.

On to `CC(C)(C)OC(=O)c1ncn2c1C(C)(C)Nc1ccccc1-2`, for which the activation in assay [1] was -12.5%. Besides, the Potency entry in assay [2] and in assay [3] was “inactive” throughout.

Consider `C/C=C(\C)C(=O)OC1C2(O)CC3=C4CC(=O)OC(c5ccoc5)C4(C)CCC3C(C)(C2=O)C(C(OC(C)=O)C(=O)OC)C1(C)C` (stereo not drawn), for which the activation in assay [1] is -7.63%. Moreover, the Potency result in assay [2] and in assay [3] was “inactive” throughout.

For `CC(C)=CCC/C(C)=C/CO[C@@H]1O[C@H](CO)[C@@H](OC(=O)/C=C/c2ccc(O)cc2)[C@H](O[C@@H]2O[C@@H](C)[C@H](O)[C@@H](O)[C@H]2O)[C@H]1O`, in assay [1], the activation was 19.6%. For the same compound, the Potency result in assay [2] and in assay [3] was “inactive” each time.

As to `CC1CCC2(NC1)OC1C(O)C3C4CCC5CC(O[C@@H]6O[C@H](CO)[C@@H](O)[C@H](O)[C@H]6O[C@@H]6O[C@@H](C)[C@H](O)[C@@H](O)[C@H]6O)CCC5(C)C4CCC3(C)C1C2C` (stereo partly drawn), in assay [1], the activation is -15.3%. The Potency result in assay [2] and in assay [3] was “inactive” each time.

With `C=CC(C)(CC/C=C(\C)C(=O)OC[C@H]1O[C@@H](OC(C)(C=C)CC/C=C(\C)C(=O)O[C@H]2[C@H](O)[C@@H](O)[C@H](OC(C)(C=C)CC/C=C(\C)C(=O)O)O[C@@H]2CO)[C@H](O)[C@@H](O)[C@@H]1O)O[C@@H]1O[C@H](CO)[C@@H](O)[C@H](O)[C@H]1O` (stereo partly drawn), the activation in assay [1] was -9.16%. For the same compound, the Potency entry in assay [2] and in assay [3] was “inactive” throughout.

As to `C=CC(C)(CC/C=C(\C)C(=O)OC)OC1OC(COC(=O)CC(C)(O)CC(=O)O)C(OC2OC(CO)C(O)C(O)C2O)C(O)C1O` (stereo not drawn), the activation in assay [1] was -11.5%. Also, the Potency entry in assay [2] and in assay [3] was “inactive” each time.

For the compound `COc1cc(CCCO)ccc1O[C@@H]1O[C@H](CO)[C@@H](O)[C@H](O)[C@H]1O`, the activation in assay [1] is -16.1%. In addition, the Potency entry in assay [2] and in assay [3] was “inactive” throughout.

`O=C(O)CC(CCc1ccccc1)OC1OC(CO)C(O)C(O)C1O` (stereo not drawn): the activation in assay [1] was 3.57%. In addition, the Potency entry in assay [2] and in assay [3] was “inactive” throughout.

Take `O=S(=O)(c1ccccc1)c1cnc2c(N3CCNCC3)cccc2c1`: the activation in assay [1] is 27%. The Potency entry in assay [2] and in assay [3] was “inactive” each time.

For `CN1CCc2cc(Cl)c(O)cc2[C@@H](c2cccc3c2OCC3)C1`, the activation in assay [1] is -1.67%. Also, the Potency entry in assay [2] and in assay [3] was “inactive” throughout.

As for `C=C(C)C1CCC(C)C12CC(O)C1(C)OC1C2OC(=O)C(N)CCC(=O)O` (stereo not drawn), the activation in assay [1] was -6.11%. In addition, the Potency entry in assay [2] and in assay [3] was “inactive” throughout.

Consider `C=CCc1ccc(OC(C)Cc2ccc(OC)c(OC)c2)c(OC)c1` (stereo not drawn), for which, in assay [1], the activation is -15.2%. The Potency result in assay [2] and in assay [3] was “inactive” throughout.

With `CC1=CC(=O)CC(C)(C)C1CCC(C)O[C@@H]1O[C@H](CO[C@@H]2OC[C@@H](O)[C@H](O)[C@H]2O)[C@@H](O)[C@H](O)[C@H]1O` (stereo partly drawn), the activation in assay [1] is -10.7%. Besides, the Potency entry in assay [2] and in assay [3] was “inactive” throughout.

Take `C[C@@H]1O[C@@H](O[C@@H]2[C@@H](O)[C@H](O[C@@H]3[C@@H](O)[C@@H](O)[C@H](O[C@H]4[C@H](OC(=O)[C@]56CCC(C)(C)C[C@H]5C5=CCC7[C@@]8(C)C[C@H](O)[C@H](O[C@@H]9O[C@@H](C)[C@H](O)[C@@H](O)[C@H]9O)[C@@](C)(CO)C8CC[C@@]7(C)[C@]5(C)C[C@H]6O)O[C@H](C)[C@H](O)[C@@H]4O)O[C@H]3C)OC[C@H]2O)[C@H](O)[C@H](O)[C@H]1O` (stereo partly drawn): the activation in assay [1] was 19.6%. The values for the activity change, negative = inhibition in assay [2] and in assay [3] were 0.778% [at 11.2 µM] and 5.2% [at 11.2 µM], respectively.

Regarding `CCC(C)C(=O)O[C@H]1C[C@](C)(O)[C@]23OC(C)(C)[C@H](C[C@H](OC(=O)c4ccccc4)[C@]2(COC(C)=O)[C@H]1OC(=O)C(C)CC)[C@H]3OC(C)=O` (stereo partly drawn), the activation in assay [1] is 11.5%. The Potency entry in assay [2] and in assay [3] was “inactive” throughout.

For the compound `Nc1ncnc2c1nc(Cl)n2C1OC2COP(=O)(O)OC2C1O` (stereo not drawn), the activation in assay [1] was -12.3%. The Potency result in assay [2] and in assay [3] was “inactive” each time.

For `CN(C)C(=O)C(=O)c1cn(C)c2cc(Cl)c(C(=O)N3CCC(Cc4ccc(F)cc4)CC3)cc12`, in assay [1], the activation was -10.7%. The Potency entry in assay [2] and in assay [3] was “inactive” throughout.

With `CC(C)(O)c1ccc2c(c1)C(O)CC1C(C)(C(=O)O)CCCC21C` (stereo not drawn), the activation in assay [1] was 5.34%. The Potency entry in assay [2] and in assay [3] was “inactive” each time.

On to `CC1CCC2(C(=O)O)CCC3(C)C(=CCC4C5(C)CCC(O)C(C)(C(=O)O)C5CCC43C)C2C1(C)O` (stereo not drawn), for which the activation in assay [1] is -8.4%. Besides, the Potency entry in assay [2] and in assay [3] was “inactive” in each case.
